The panel holds about 83,000 compounds, 20% with a hit somewhere; the sample as a whole holds those more often.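 Results are percent growth after 48 hours of single-concentration exposure. 100 means growth as in untreated cells, lower positive values show inhibition; negative values down to -100 show cell death.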 Values without a mark were called inactive. Activity calls are given as the source filed them. Rule for the calls: active = growth percent below 10; inactive = the rest.
Key:
Assay in all cases: NCI-60 one-dose screen, 48 h (100 = growth as untreated, 0 = no growth, -100 = all killed)
Conditions in all cases: 10 µM unless noted
[1] = tested on: NCI-H23 lung
[2] = tested on: NCI-H226 lung
[3] = tested on: NCI-H322M lung
[4] = tested on: HOP-62 NSCLC
[5] = tested on: NCI-H460 lung
[6] = tested on: HOP-92 NSCLC
[7] = tested on: NCI-H522 lung
[8] = tested on: A549/ATCC NSCLC
[9] = tested on: 786-0 renal
[10] = tested on: COLO 205 colon
[11] = tested on: DU-145 prostate
[12] = tested on: K-562 leukemia
[13] = tested on: MALME-3M melanoma
[14] = tested on: MDA-MB-231 breast
[15] = tested on: RXF 393 renal
[16] = tested on: SF-268 CNS
[17] = tested on: SF-295 CNS
[18] = tested on: SF-539 CNS
[19] = tested on: UACC-257 melanoma
[20] = tested on: M14 melanoma

Row | SMILES | growth [1] | growth [2] | growth [3] | growth [4] | growth [5] | growth [6] | growth [7] | growth [8] | growth [9] | growth [10] | growth [11] | growth [12] | growth [13] | growth [14] | growth [15] | growth [16] | growth [17] | growth [18] | growth [19] | growth [20]
1 | CCOc1ccc(NC(=O)c2cc(OC)c(OC)c(OC)c2)cc1 | 45.8% | 68.1% | 52.2% | 56.2% | 17.1% | 44.1% | 42.3% | 46.6% | 32.3% | 11.8% | 54% | 17% | 38.2% | 62.7% | 39.8% | 47.6% | 26.2% | 23.5% | 50.1% | 16.5%
2 | O=C1CCCc2nc3sc4c(=O)n(-c5ccccc5Cl)nnc4c3cc21 | 101% | 89.1% | 101% | 94.3% | 100% | 94.9% | 74.5% | 80% | 86.6% | 105% | 111% | 102% | 102% | 93.6% | 91.2% | 103% | 95.1% | 103% | 85.3% | 106%
3 | O=C1Nc2ccccc2/C1=C/c1cn(C[C@@H](O)Cn2c3ccccc3c(=O)c3ccccc32)c2ccccc12 | 84.1% | 63.1% | 75.9% | 62.2% | 74.3% | 52.9% | 55.5% | 71.6% | 86.4% | 84.1% | 105% | 68.4% | 81.3% | 50.2% | 76.8% | 72.8% | 81.6% | 84.7% | 100% | 69.7%
4 | COc1cccc(/C=C/C(=O)c2cc3c(N)c(C(=O)Nc4ccccc4C)sc3nc2C)c1 | 70.4% | 69.2% | 80.5% | 67.7% | 32.2% | 74.1% | -7.9% (active) | 62.9% | 9.79% (active) | 92.2% | 8.15% (active) | 12.9% | 78.6% | 52.8% | -10.2% (active) | 28.9% | 74% | 50.9% | 83.2% | 47.5%
5 | O=C(Nc1ncc(Cc2ccccc2Cl)s1)c1cccs1 | 80.3% | 85.1% | 78% | 66.6% | 57.7% | 58.6% | 51.9% | 54.1% | 86.1% | 85.8% | 82.6% | 16.9% | 69.1% | 88.7% | 82.2% | 76.4% | 65.2% | 95.8% | 92.6% | 62.3%
6 | O=C(NCc1ccccc1O)c1cccc2ccccc12 | 47.8% | 76.7% | 95.9% | 86.5% | 70.3% | -8.54% (active) | 65.8% | 87.4% | 72.7% | 106% | 95.6% | 55.1% | 48.7% | 68.9% | 95.2% | 87.9% | 87.3% | 63.5% | 75.5% | 75.8%
7 | CCn1c2ccc(O)cc2c2c(C)c3c[n+](C(C)C)ccc3c(C)c21 | 36.3% | 66.8% | 41.8% | 43% | 9.02% (active) | 51.2% | 19.9% | 69.1% | 56.1% | 13.1% | 29.6% | 41% | -6.64% (active) | 45.4% | 53.4% | 14% | 60.5% | 38.7% | 37% | 36.5%
8 | COc1ccc(Cc2nnc(Nc3nc4ccccc4s3)s2)cc1 | 93% | 98.3% | 89.1% | 108% | 102% | 85% | 100% | 99.4% | 98.1% | 111% | 109% | 64.8% | 100% | 98% | 97.8% | 103% | 92.9% | 93.9% | 99.9% | 102%
9 | CC(C)c1ccc(C(=O)Nc2sc3cc(O)ccc3c2C#N)cc1 | 46.2% | 58.2% | 61.7% | 41.1% | 23% | 79.2% | 54.2% | 44.6% | 31.2% | 91.8% | 50.5% | 13.8% | 39.2% | 46.3% | 45.2% | 44.8% | 22.2% | 32.5% | 51.3% | 5.43% (active)
10 | Cn1cc(C(=O)c2nc(-c3c[nH]c4ccc(Br)cc34)no2)c2cc(Br)ccc21 | 83% | 102% | 73.4% | 78.4% | 12.5% | 83.9% | 84.2% | 32.1% | 99.4% | 93.3% | 3.08% (active) | 37.7% | 43.7% | 45.9% | 96.4% | 55.9% | 88.4% | 88.7% | 109% | 47%
11 | Cc1ccccc1OCC(O)COc1ccccc1C | 404% | 97.9% | 95.4% | 96.2% | 96.8% | 93.9% | 77% | 84.2% | 100% | 98.2% | 120% | 114% | 88.5% | 103% | 80.5% | 99.4% | 98.5% | 95.9% | 89.2% | 98.5%
12 | C=C1C(=O)O[C@H]2[C@H]1CC/C(COC(=O)c1cc3cc(F)ccc3[nH]1)=C\CC[C@@]1(C)O[C@@H]21 | -66.4% (active) | -41.3% (active) | -35.7% (active) | -50.8% (active) | -59.2% (active) | -84.9% (active) | -68.9% (active) | -61.9% (active) | -89.6% (active) | -68.7% (active) | -93.1% (active) | 0.0225% (active) | -76.4% (active) | -70.1% (active) | -84.4% (active) | -71.2% (active) | 33% | -87% (active) | -79.5% (active) | -75.9% (active)
13 | N#Cc1c(-c2ccccc2)c(C#N)c2c(C#N)c(N)nn2c1N | 72.2% | 74% | 83.5% | 40.2% | 19.7% | 27.1% | 13.1% | 38.7% | 53.4% | 29.4% | 78.6% | 6.77% (active) | 39.6% | 33.6% | 69.8% | 56.3% | 33.4% | 37.2% | 51.1% | 32.9%
14 | CCN1C(=S)N(CC)C2C1NC(=S)N2/N=C/C=C/c1ccccc1OC (stereo not given) | 24.1% | 57% | 45.2% | 39.2% | 6.8% (active) | 74.6% | -11.3% (active) | 17.7% | 35.6% | 10% | 13.9% | 10.2% | 53.5% | 11.5% | 20.4% | 56.4% | 12.4% | -18.5% (active) | 53.6% | 10.3%
15 | COc1ccc(-c2oc(=O)ccc2-c2cc(OC)c(OC)c(OC)c2)cc1O | 49% | 64.1% | 41.6% | -15.8% (active) | 4.04% (active) | 103% | -0.118% (active) | 26% | 20.5% | 45.2% | 6.81% (active) | -9.26% (active) | 37.8% | 38.6% | -38.7% (active) | 24.9% | -17.8% (active) | -13.7% (active) | 47.3% | -62.5% (active)

From PubChem BioAssay (NCI)
